The experiment relates to E18 rat cortical neuron-glia co-culture. Kind of experiment: myelination (MBP fiber length per Olig2+ nucleus), % of 1 µM DAPT response (DMSO = 0) (% of DAPT); higher = more myelination, active = 50 or more. To be noted: 5 µM; treatment time: 8 days (DIV5-DIV13). The method in brief: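 Myelination, expressed as continuous straight MBP fiber length per Olig2+ nucleus, was normalised to 0.1 % DMSO as 0 and a 1 µM positive control as 100. The cultures were primary E18 rat cortical co-cultures dissociated with papain and plated at 20,000 cells/well on poly-d-lysine/laminin-coated 96-well plates. They received library compounds at 1 or 5 µM in myelination medium between DIV5 and DIV13. Analysis covered four 10X fields per well in duplicate wells after 4 % paraformaldehyde fixation and immunostaining for MBP and Olig2 with DAPI.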
Consider `CCn1cc(C(=O)O)c(=O)c2ccc(C)nc21` [Nalidixic Acid], for which the myelination is -7.26 (inactive).

Regarding `C[C@H]1c2cccc(O)c2C(=O)C2=C(O)[C@]3(O)C(=O)C(C(N)=O)=C(O)[C@@H](N(C)C)[C@@H]3[C@@H](O)[C@@H]21` [Doxycycline], the myelination was -0.977 (inactive).

For the compound `CCOC(=O)N1CCC(=C2c3ccc(Cl)cc3CCc3cccnc32)CC1` [Loratadine], the myelination is -5.18 (inactive).

With `CCC1=C[C@@H]2CN(C1)Cc1c([nH]c3ccccc13)[C@@](C(=O)OC)(c1cc3c(cc1OC)N(C)[C@H]1[C@@](O)(C(=O)OC)[C@H](OC(C)=O)[C@]4(CC)C=CCN5CC[C@]31[C@@H]54)C2` [Vinorelbine], the myelination is -26.1 (inactive).

As to `O=C(O[C@@H]1Cc2c(O)cc(O)cc2O[C@@H]1c1cc(O)c(O)c(O)c1)c1cc(O)c(O)c(O)c1` [Epigallocatechin gallate], the myelination was -10.9 (inactive).

With `Cc1onc(-c2ccccc2)c1C(=O)N[C@@H]1C(=O)N2[C@@H]1SC(C)(C)[C@@H]2C(=O)O` [Oxacillin], the myelination was -10.5 (inactive).

Regarding `CN1CCC[C@H]1c1cccnc1` [Nicotine], the myelination was 2.28 (inactive).

For `C=C1/C(=C\C=C2/CCC[C@]3(C)[C@@H]([C@H](C)CCCC(C)(C)O)CC[C@@H]23)C[C@@H](O)C[C@@H]1O` [Calcitriol], the myelination is 6.28 (inactive).

With `O=C(c1ccc(OCCN2CCCCC2)cc1)c1c(-c2ccc(O)cc2)sc2cc(O)ccc12` [Raloxifene], the myelination was 13.4 (inactive).

As for `C[C@@H]1O[C@@H](OC[C@H]2O[C@@H](Oc3c(-c4ccc(O)c(O)c4)oc4cc(O)cc(O)c4c3=O)[C@H](O)[C@@H](O)[C@@H]2O)[C@H](O)[C@H](O)[C@H]1O` [Rutin], the myelination was -4.44 (inactive).

In the case of `OCc1cccnc1` [Nicotinyl Alcohol], the myelination is -10.1 (inactive).

Consider `CC(C)(C)NCC(O)COc1cccc2c1CC(O)C(O)C2` (centres undefined) [Nadolol], for which the myelination is -7.81 (inactive).

`Cc1c(OCC(F)(F)F)ccnc1C[S+]([O-])c1nc2ccccc2[nH]1` (centres undefined) [Lansoprazole] showed a myelination of 65.6.

For the compound `CCCSc1ccc2[nH]c(NC(=O)OC)nc2c1` [Albendazole], the myelination is -37.4 (inactive).

Turning to `Cc1nc2n(c(=O)c1CCN1CCC(c3noc4cc(F)ccc34)CC1)CCCC2` [Risperidone], the myelination was -15.1 (inactive).

As for `C#C[C@]1(OC(C)=O)CC[C@H]2[C@@H]3CCC4=CC(=O)CC[C@@H]4[C@H]3CC[C@@]21C` [Norethisterone acetate], the myelination was -6.86 (inactive).

As to `CC(C)Oc1ccc2c(=O)c(-c3ccccc3)coc2c1` [Ipriflavone], the myelination was -7.62 (inactive).

For the compound `Cc1[nH]cnc1CN1CCc2c(c3ccccc3n2C)C1=O` [Alosetron], the myelination is -2.39 (inactive).

On to `NC[C@H](O)c1ccc(O)c(O)c1` [Norepinephrine], for which the myelination was -38.4 (inactive).

With `CCOC(=O)OC(C)OC1=C(C(=O)Nc2ccccn2)N(C)S(=O)(=O)c2ccccc21` (centres undefined) [Ampiroxicam], the myelination is -4.42 (inactive).

With `CCCCC(=O)N(Cc1ccc(-c2ccccc2-c2nnn[nH]2)cc1)[C@H](C(=O)O)C(C)C` [Valsartan], the myelination is -17.4 (inactive).

As to `CC1=C(C(=O)O)N2C(=O)[C@@H](NC(=O)[C@H](N)c3ccccc3)[C@H]2SC1` [Cephalexin], the myelination was -1.59 (inactive).

`O=c1[nH]cnc2c1ncn2[C@H]1CC[C@@H](CO)O1` [2',3'-Dideoxyinosine]: the myelination was -10.5 (inactive).

Turning to `CC(C)NCC(O)c1ccc(NS(C)(=O)=O)cc1` (centres undefined) [Sotalol], the myelination is -60.5 (inactive).

As to `Nc1nc(N)c2nc(-c3ccccc3)c(N)nc2n1` [Triamterene], the myelination was 461 (active).

On to `OCc1cc(C(O)CNCCCCCCOCCCCc2ccccc2)ccc1O` (centres undefined) [Salmeterol], for which the myelination is -37.6 (inactive).

As for `COc1cc(C[C@@H](CO)[C@H](CO)Cc2ccc(O)c(OC)c2)ccc1O` [Secoisolariciresinol], the myelination is -8.85 (inactive).

As for `C#C[C@]1(O)CC[C@H]2[C@@H]3CCC4=CC(=O)CC[C@@H]4[C@H]3CC[C@@]21C` [Norethindrone], the myelination was -10.7 (inactive).

Regarding `C[C@](N)(Cc1ccc(O)c(O)c1)C(=O)O` [Methyldopa], the myelination was -8.85 (inactive).

As for `O=C1CC[C@@H](C(=O)N2CSC[C@H]2C(=O)O)N1` [Pidotimod], the myelination is -4.26 (inactive).

Regarding `COCCCC/C(=N\OCCN)c1ccc(C(F)(F)F)cc1` [Fluvoxamine], the myelination is -9.1 (inactive).

Regarding `CN1CCC(=C2c3ccccc3C=Cc3ccccc32)CC1` [Cyproheptadine], the myelination was -1.4 (inactive).

Turning to `CNNCc1ccc(C(=O)NC(C)C)cc1` [Procarbazine], the myelination is -0.797 (inactive).

With `CN(C)CCC=C1c2ccccc2CCc2ccccc21` [Amitriptyline], the myelination is 30.2 (inactive).

For `C[C@]12C[C@H](O)[C@H]3[C@@H](CCC4=CC(=O)CC[C@@]43C)[C@@H]1CC[C@@H]2C(=O)CO` [Corticosterone], the myelination is -4.49 (inactive).

Turning to `CN1C(=O)CC[C@H]1c1cccnc1` [Cotinine], the myelination was -28.1 (inactive).

For `CN(C)c1nc(N(C)C)nc(N(C)C)n1` [Altretamine], the myelination is -4.16 (inactive).

Regarding `S=c1[nH]cnc2nc[nH]c12` [Mercaptopurine], the myelination was -50.2 (inactive).

As to `Cc1ncc([N+](=O)[O-])n1CC(C)O` (centres undefined) [Secnidazole], the myelination is -18.7 (inactive).

Values taken from the supplement of paper PMC4840960.
